The record followed here is the supplement of paper PMC4894684.

Counter-ions that a name gives are not always drawn. ± gives the standard deviation of the averaged measurements.

For the assay, the system named is Toxoplasma gondii RH (in HFF). The assay is described as follows: parasite growth relative to the screen mean (all compounds = 100%); higher = less inhibition of parasite growth. As to conditions: 5 µM; 72 h; oxygen 21 %. Put shortly: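 Growth values are relative to the mean of the whole screen and averaged over duplicate screens, with all compounds together set to 100%. Parasites (RH β-Gal–GFP Toxoplasma, MOI 1:5) were added within 2 h of pinning compounds at 5 µM final onto confluent human foreskin fibroblasts and grown 72 h at 21% O2. Parasite number came from CPRG β-Gal readings against in-plate standard curves.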
As for `O=c1nc2ccccc2c2n1CC(CN1CCN(c3ccccc3)CC1)N2` (stereo not drawn), the parasite growth was found to be 120 ± 2.4%.
With `CC(C)[C@H](CO)Nc1nc(Nc2ccc(C(=O)O)c(Cl)c2)c2ncn(C(C)C)c2n1` [Purvalanol B], the parasite growth came out at 141 ± 2.9%.
In the case of `N=C(N)c1ccc(N2CCN(C3CCN(CC(=O)O)CC3)CC2)cc1`, the parasite growth amounted to 128 ± 33%.
The result for `CC(=O)NCCc1c(Cc2ccccc2)[nH]c2ccccc12` [Luzindole] reads 75.1 ± 29%; that for `CCCCOC(=O)c1cc2c(cn1)[nH]c1ccccc12`, 150 ± 37%.
In the case of `Cc1c(C(=O)NN2CCCCC2)nn(-c2ccc(Cl)cc2Cl)c1-c1ccc(I)cc1`, the parasite growth turned out to be 45.2 ± 3%.
As for `O=c1[nH]nc(Sc2ncc([N+](=O)[O-])s2)n1-c1ccc2c(c1)OCCO2`, the parasite growth was found to be 130 ± 46%.
`N[C@@H](Cc1cc(-c2ccc(Cl)cc2Cl)cc(CP(=O)(O)O)c1O)C(=O)O`: the parasite growth is 127 ± 26%.
With `Cc1ccc(NC(=O)C(C)C)cc1C1CCN(Cc2ccc(Oc3ccc(F)c(F)c3)cc2)CC1` the figure was under 0%.
In the case of `COc1ccc(CC(=O)NC(/N=C(\NC#N)Nc2cccc3ncccc23)C(C)(C)C)cc1OC` (stereo not drawn), the parasite growth is 123 ± 17%.
With `CC1(c2ccccc2)OC(C(=O)O)=CC1=O` (stereo not drawn) [Acifran] the figure was 114 ± 2.4%; with `NC1CCN(c2cccc(Cl)n2)CC1`, 141 ± 23%; with `OCCNCCCOc1cccc(Cl)c1Cl` [2,3-DCPE hydrochloride], 103 ± 8.3%.
`COc1cc(N)c(Cl)cc1C(=O)NC1CCN(CCCOc2ccc(F)cc2)CC1OC` (stereo not drawn) [Cisapride] showed a parasite growth of 20.8 ± 7.1%.
With `Cc1scc2c1N(C(=O)CN1CCN(C)CC1)c1ccccc1NC2=O` [Telenzepine dihydrochloride] the figure was 133 ± 26%.
Compound `NCCCCNCCCN` [Spermidine trihydrochloride] registered a parasite growth of 90.6 ± 7.8%.
The result for `COc1ccc(CCN(C)CCc2ccc(OC)c(OC)c2)cc1OC` [YS-035 hydrochloride] reads 136 ± 23%.
The compound `CC(C)[C@H](NS(=O)(=O)c1ccc(-c2ccc(Br)cc2)cc1)C(=O)O` showed a parasite growth of 130 ± 34%.
`Clc1cccc(Nc2nnc(-c3ccccc3)c3ccccc23)c1`: the parasite growth amounted to 143.2 ± 1.4%.
With `CN(C)c1ccc(/C=C2/C(=O)Nc3ccccc32)cc1` the figure was 124 ± 26%.
The result for `OC[C@H]1O[C@@H](n2cnc3c(N[C@H]4CCC[C@@H]4O)ncnc32)[C@H](O)[C@@H]1O` reads 140 ± 10%.
In turn, `C=C[C@@]1(C)CC(=O)[C@]2(O)[C@@]3(C)[C@@H](O)CCC(C)(C)[C@@H]3[C@H](O)[C@H](OC(C)=O)[C@@]2(C)O1` [Forskolin] registered a parasite growth of 116 ± 2.3%.
As to `N#C/C(=C\c1ccc(O)c(O)c1)C(=O)Nc1ccccc1`, the parasite growth was 141 ± 23%.
The result for `COc1ccc([C@H]2CNC(=O)C2)cc1OC1CCCC1` [(S)-(+)-Rolipram] reads 116 ± 30%.
With `CCN(CC)CCOCCOC(=O)C1(c2ccccc2)CCCC1` [Carbetapentane citrate] the figure was 137 ± 18%; with `C/C(=N\NC(=O)C1C(=O)NCC1c1ccccc1)c1cccc(Br)c1` (stereo not drawn), 147 ± 29%; with `COc1cc2ncnc(Nc3ccc(Cl)cc3F)c2cc1OC`, 28.9 ± 13%.
`NC(C(=O)O)c1ccc(C(=O)O)c(C(=O)O)c1` (stereo not drawn) registered a parasite growth of 141 ± 3%.
Turning to `Cc1c(C(=O)NC2CCCCC2)sc2nc3ccc(N)cc3n12`, the parasite growth amounted to 183 ± 33%.
The result for `Nc1c(Br)cc(Br)cc1CN[C@H]1CC[C@H](O)CC1` [Ambroxol hydrochloride] reads 136 ± 3.2%.
The result for `O=C(CCCN1CCC(O)(c2ccc(Cl)cc2)CC1)c1ccc(F)cc1` [Haloperidol hydrochloride] reads 134 ± 39%.
On to `CC(C)(CO)Cc1cc(C(C)(C)C)c(O)c(C(C)(C)C)c1`, for which the parasite growth worked out at 192 ± 11%.
Regarding `CC1=C(C(=O)OCCN(Cc2ccccc2)c2ccccc2)C(c2cccc([N+](=O)[O-])c2)C(P2(=O)OCC(C)(C)CO2)=C(C)N1` (stereo not drawn) [Efonidipine hydrochloride monoethanolate], the parasite growth was 58 ± 3.9%.
With `CC(C(=O)O)c1ccc(-c2ccccc2)c(F)c1` (stereo not drawn) [Flurbiprofen] the figure was 139 ± 26%; with `COc1cc(/C=C(\C#N)C(N)=O)cc(CSc2nc3ccccc3s2)c1O`, 128 ± 3.3%; with `Cc1cccc(Nc2cc(Cl)nc(SCC(=O)O)n2)c1C`, 108.5 ± 0.57%.
Compound `Nc1cc(N2CCCCC2)nc(N)[n+]1[O-]` [Minoxidil] showed a parasite growth of 111 ± 13%.
The result for `COc1ccc(-n2[nH]c3c4c(ncc3c2=O)CCCCC4)cc1` reads 105 ± 28%.
